ATXN2 expr inh: inhibitors of ATXN2 expression; Potency, µM (doses to about 57 µM), without a hit: at the top dose activity change, negative = inhibition, most hits filed as inhibitors; HEK-293 ATXN2-luciferase reporter, luminescence, 24 h; hit rate 0.72% among 360,000; further: on the % scale 0 is the no-effect control and ±100 the full control effect; nearly all actives have a fitted effect of over 55% in size
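qHTS (up to 57 uM final) was run with 24 h compound exposure of reporter cells at 37 °C. Each well was multiplexed: SteadyGlo luminescence measured ATXN2-luciferase expression after a fluorogenic Gly-Phe-AFC viability readout (25 uM final).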
KB-V1 cytotox: kills drug-selected multidrug resistant KB-V1 cells. KB-V1 MDR cells viability, CellTiter-Glo, 72 h. Potency, µM (doses to about 46.1 µM), usual class: cytotoxic. hit rate 3.4% among 400,000; further: on the % scale 0 is the no-effect control and ±100 the full control effect; nearly all actives have a fitted effect of over 60% in size
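Drug-selected KB-V1 cells, grown in DMEM lacking phenol red with 10% FBS, receive compound titrations; after three days at 37 degrees C, surviving cell ATP is quantified by CellTiter-Glo luminescence and responses normalized and curve-fitted.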
KB-3-1 tox: KB-3-1 parental cell cytotoxicity; KB-3-1 viability, CellTiter-Glo ATP luminescence, 72 h; hit rate 1.4% among 400,000; Potency, µM (highest dose often 46.1 µM), most hits filed as cytotoxic; further: on the % scale 0 is the no-effect control and ±100 the full control effect; nearly all actives have a fitted effect of over 60% in size
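Viability of parental KB-3-1 cells, measured by CellTiter-Glo luminescence, followed a 72 h incubation at 37 °C with pinned compounds in phenol-red-free DMEM containing 10% FBS.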
HT1080 IDH1KD tx: HT-1080 IDH1 knockdown cell toxicity (counter line) | HT-1080 IDH1 knockdown viability, ATP luminescence, 48 h | Potency, µM (highest dose often 46.1 µM), inactives show top-dose activity, negative = toxicity, most hits filed as cytotoxic | hit rate 2% among 360,000;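 further: 0% = DMSO wells and -100% = cell-free medium wells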
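Luminescent ATP read-out (CellTiter-Glo, 10 min at room temperature) after 48 h compound exposure at 37 °C gave viability of IDH1-knockdown HT-1080 cells. Activity was normalised to DMSO and cell-free wells, then fitted as concentration-response curves.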
ATXN viability: cell viability loss in ATXN counter-screen; AID 651635; Potency, µM (highest dose often 56.7 µM), hits mostly cytotoxic; S2 cells (HEK-293 line with an ATXN2-luciferase reporter) viability, CellTiter-Fluor protease fluorescence, 24 h; hit rate 0.49% among 400,000; further: nearly all actives have a fitted effect of over 40% in size
HT1080NT lethal: kills 2HG-producing HT-1080-NT fibrosarcoma cells; HT-1080-NT fibrosarcoma viability, CellTiter-Glo ATP luminescence, 48 h; Potency, µM (titrated, usually from 46.1 µM), for the others: at the highest dose activity, negative = less viability, most hits filed as cytotoxic; hit rate 1.6% among 360,000; AID 686970;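 further: NT is the 2HG producing partner of a matched IDH1 knockdown line; 0% = DMSO-treated cells and -100% = media-only wells without cells; nearly all actives have a fitted effect of over 55% in size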
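A 48-hour cytotoxicity screen used HT-1080-NT cells plated 2 hours before compound delivery. ATP-based CellTiter-Glo luminescence measured viability, normalized to DMSO and no-cell controls.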
Active calls of the source: *; i = inactive; ? = inconclusive; / = no result shown. The list is not random: actives were taken first. Their share in the collection is about 6.2%. The call rests on the fitted dose curve; in most records, active means well fitted curve in the direction sought with a large enough effect; inconclusive means small, poorly fitted or top-dose-only effect, or another doubt; inactive means no such curve, though single readings can be large; an effect the other way counts as inactive or inconclusive. Potency means the concentration at half of the fitted maximal effect.

SMILES	ATXN2 expr inh	KB-V1 cytotox	KB-3-1 tox	HT1080 IDH1KD tx	ATXN viability	HT1080NT lethal
O=C(Nc1ccc(C(=O)OC2CCCCC2)cc1)c1ccncc1	-5.6%	i	?	?	i	?
COc1cc(OC)cc(C(=O)Nc2cc(-c3nc4cccnc4s3)ccc2C)c1	-3.7%	i	i	/	i	/
CCc1ccccc1NC(=O)Cn1nnc(C(=O)NCc2cccc(OC)c2)c1N	/	?	7.31µM*	?	i	-2.9%
COc1ccc(S(=O)(=O)N2CCN(C3Cc4ccccc4C3)CC2)cc1	-1.3%	20.6µM*	i	7.8%	i	-4.2%
COCCN1Cc2cccc(C(=O)NCc3ccccn3)c2C1=O	-7.9%	i	i	14.3%	i	0.7%
COc1cc(/C=N/OCC(=O)NC2CCCCC2C)ccc1OCc1ccc(Cl)cc1 (configuration not stated)	41.6%	8.2µM*	?	?	i	-21.3%
O=C1/C(=C\c2ccc(O)cc2)SC(=S)N1Cc1ccccc1	-36.8%	i	i	23.1µM*	i	?
c1ccc(CSc2nnc(SCc3ccccn3)s2)nc1	21.0%	16.4µM*	i	8.8%	i	18.8%
Cc1ccc(C)c(CSc2nnc([C@@H](N)C(C)C)o2)c1	2.5%	14.6µM*	i	-9.1%	i	-9.1%
Cc1ccc2c(c1)CCCN2C(=O)c1cccs1	10.5%	16.4µM*	i	?	?	-20.8%
COc1cc(C2NC(=O)c3ccccc3O2)cc(OC)c1OC (configuration not stated)	16.4%	i	i	-2.0%	i	6.0%
Cc1ccccc1Cn1nnc2c(=O)[nH]c(C3CCN(C(=O)c4ccccc4Cl)CC3)nc21	13.8%	i	i	/	i	/
COc1ccc(OC)c(CNC(=O)c2cc3c(=O)oc4ccc(C)cc4c3s2)c1	9.3%	?	i	/	i	/
Cn1nnc2c[n+](CC(=O)c3ccc4ccccc4c3)cc(Br)c21	?	i	?	20.6µM*	?	?
O=C(OCC(=O)c1ccc(Cl)s1)c1cncc(Br)c1	/	i	i	2.0%	i	6.0%
Nc1nc(-c2ccc3ccccc3c2)cs1	94.1%	i	i	-25.2%	i	1.4%
COc1cc(CN2CCC(C(=O)NC(c3ccc(F)cc3)c3ccc4ccccc4n3)CC2)cc(OC)c1 (configuration not stated)	-5.7%	?	5.17µM*	3.26µM*	?	2.31µM*
CC(C)Oc1ccc(CNC(=O)C2CCN(C(=O)N3CC(C)Oc4ccccc43)CC2)cc1 (configuration not stated)	/	i	i	/	/	/
C=CCN1CC(c2nc3ccccc3n2CCOc2ccccc2)CC1=O (configuration not stated)	-4.6%	14.6µM*	i	2.7%	i	-0.1%
Cc1nn(-c2ccccc2)c(Cl)c1/C=N/NC(=O)c1ccco1	78.7%	i	?	-5.7%	i	-0.4%
Cc1cccc(N=C2NN=C(c3ccc4c(c3)OCCO4)CS2)c1	15.3%	i	i	?	i	?
O=C(c1ccc2c(=O)n3c(nc2c1)CCCCC3)N1CCN(c2ccccc2)CC1	0.6%	i	i	16.6%	i	24.5%
CC(C)Cn1c(SC(C)C(=O)Nc2ccc3c(c2)OCCO3)nc2ccccc2c1=O (configuration not stated)	-15.6%	20.6µM*	i	-26.0%	i	-23.6%
CCOc1ccc2noc3c2c1C(=O)c1ccccc1-3	5.3%	?	i	2.1%	i	?
COc1cccc(C(=O)Nc2nc(-c3nnn(-c4cccc(Cl)c4C)c3C)ns2)c1	-0.6%	i	14.6µM*	/	i	/
